High-throughput results: PubChem, several laboratories
Only some compounds are listed: those with a hit (about 3.1% of all), similar ones and a draw of the others.
TROY signal inh = inhibitors of TROY-driven NF-kB signaling, primary screen, Q293 LMP1-TROYcd cells, NF-kB luciferase, uHTS. 360,000 tested, 0.98% active. AID 1347056, 2019. inhibition, % at 10 µM. Q293 LMP1-TROYcd NF-kB luciferase reporter, 4 h;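 active = compounds whose plate-normalised and pattern-corrected inhibition of the luciferase reporter signal at the single screening dose is 50% or more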
TWEAK-Fn14 inh = inhibitors of TWEAK-Fn14 signaling, primary screen, luciferase reporter cells, uHTS. TWEAK-stimulated Fn14 reporter cells, luciferase luminescence, 8 h. inhibition, % at 10 µM. 360,000 tested, 2% active; in the data active = inhibition above about 50%
LGR2 inh = inhibitors of bursicon-induced LGR2 CRE-luciferase signal, primary screen, cell-based, HEK293, CRE-luciferase reporter, bursicon stimulation | Drosophila bursicon receptor LGR2 (rickets) | bursicon-stimulated, 4 h | inhibition, % at 9.99 µM | 380,000 tested, 0.35% active | AID 720647, 2013;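 active = drop in luminescence signal, shown as inhibition above about 50% in the replicate tests, limit read from the data, passing the limit was not always enough; inconclusive = probably only some replicates passing the limit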;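 also: agonist challenge used bursicon conditioned medium at about half maximal strength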
LMP1 NFkB inh = EBV LMP1-driven NF-kappaB luciferase reporter inhibitors, primary screen, cell-based, luminescence, single point; LMP1-induced NF-kappaB luciferase reporter cells; inhibition, % at 12.5 µM; 350,000 tested, 0.69% active; in the data active = inhibition above about 41%; inconclusive = no clear call, values can overlap the other calls;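 also: 0% = neutral control wells and 100% = reference inhibitor control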
PAX8 inh HTS = inhibitors of PAX8-driven TPO luciferase reporter, primary screen, RMG-I cells, single concentration | 360,000 tested, 1.2% active | SteadyGlo, 24 h | inhibition, % at 12.6 µM;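 active = mean replicate inhibition at least 60% with every replicate also reaching 60%; inconclusive = only one of the two criteria is met; inactive = mean below 60% and not all replicates reaching 60%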;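 also: luciferase light reporting Pax8 driven TPO promoter activity; plate controls were median of neutral control wells for no effect and mitoxantrone controls for full effect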
EWS-Fli inh = EWS/Fli-driven NR0B1 reporter inhibitors, primary screen, A673 cells, NR0B1 luciferase, luminescence, MLPCN library; 350,000 tested, 0.67% active; viability-normalised; inhibition, % at 12.6 µM;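 active = mean inhibition of at least 50% after viability correction, with every replicate also passing that limit; inconclusive = mean reaches 50% but only one of two replicates passes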;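 also: firefly luciferase signal divided by Alamar Blue viability fluorescence both relative to DMSO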
An asterisk follows results filed as active; ? = inconclusive; . = no result given; ! = not active in a repeat.

SMILES	TROY signal inh	TWEAK-Fn14 inh	LGR2 inh	LMP1 NFkB inh	PAX8 inh HTS	EWS-Fli inh
CN1c2ccc(-c3cccc(F)c3)cc2[C@H]2[C@H](CCN2C(=O)c2ccncc2)[C@H]1CO	.	.	-0.7	.	3.2	-2.4
Cc1ccc(-n2ccc(=O)c(C(=O)Nc3ccc(S(=O)(=O)N4CCOCC4)cc3)n2)cc1	4.3	-10.3	-14.8	44.9*	3.8	-5.9
CCOc1cc(/C=N/N=C(N)N)ccc1OCc1ccc(Cl)cc1	-14.2	10.2	53.3*	4.8	31.0	-3.8
CCOC(=O)c1sc(Nc2nc(C)cc(C)n2)nc1C	9.7	19.3	4.6	12.8	32.7	53.9*
O=C(N/N=C/c1coc2ccc(Cl)cc2c1=O)c1ccncc1	31.9	54.5*	10.4	1.6	.	3.8
O=C(C1CCN(S(=O)(=O)N2CCCC2)CC1)N1CCCCC1	-6.9	4.2	.	-1.7	.	.
O=C(C[C@@H]1C=C[C@H](NC(=O)c2cccnc2)[C@H](CO)O1)NCCN1CCCCC1	.	.	22.8	.	.	.
CCOc1ccccc1NS(=O)(=O)c1ccc(-c2cnc(C3CC3)o2)cc1	47.5	44.0	-20.7	2.6	76.4*	.
COc1ccc(C(=O)N/N=C\c2coc3ccc(Cl)cc3c2=O)cc1	11.3	30.4	12.5	2.7	.	4.1
Cc1ccc(S(=O)(=O)Nc2ccc3c(c2)C(=O)N([C@@H](C)CO)C[C@H](C)[C@@H](CN(C)S(=O)(=O)c2cn(C)cn2)O3)cc1	.	.	10.7	.	-44.2	-7.6
CCOC(=O)c1c(N)sc(C(=O)Nc2ccc3c(c2)OCO3)c1C	41.5	79.4*	.	27.9	52.8	.
COc1ccccc1NS(=O)(=O)c1cccc(NC(=O)c2ccc3ccccc3n2)c1	33.3	68.8*	7.6	2.2	5.6	-26.1
NC(N)=N/N=C/c1ccc(Cl)c(Cl)c1	1.9	3.8	63.5*	.	-1.5	3.8
Brc1ccc2nc(-c3ccc(CN4CCC(c5nc6ccccc6[nH]5)CC4)cc3)c(-c3ccccc3)nc2c1	.	.	11.0	.	100.6*	17.0
CC(C)CCNC(=S)Nc1ccc2nc3n(c(=O)c2c1)CCCCC3	1.5	-15.6	0.1	62.7*	-21.5	1.7
Cc1ccc(-n2c3c(cc(C(=O)NCC(=O)c4ccccc4)c2=O)C(=O)CCC3)cc1	15.1	92.8*	21.6	1.9	7.4	.
COc1ccc(C(=O)NCCn2cc(SCC(=O)Nc3nnc(C)s3)c3ccccc32)cc1	62.2*	66.9*	-8.7	9.1	.	-20.0
O=C(CCN1C(=O)/C(=C/c2ccccc2Cl)SC1=S)Nc1ccccc1C(=O)O	45.5	10.2	15.9	-4.9	100.5*	6.3
CCNC(=O)[C@H]1[C@H](CO)[C@H]2Cn3c(ccc(-c4ccccc4)c3=O)[C@H]2N1Cc1cc(F)ccc1F	.	.	-4.4	.	.	-2.3
CCN1CCN(Cc2ccc(NC(=O)c3ccc(C)c(NC(=O)c4ccno4)c3)cc2C(F)(F)F)CC1	4.2	-53.4	4.1	47.5*	-15.7	-4.7
COC(=O)c1sccc1NC(=O)CSc1ccccc1NS(=O)(=O)c1ccc(F)cc1	38.8	19.7	.	-3.9	2.0	.
O=[N+]([O-])c1ccccc1COc1ccc(Cl)c2cccnc12	-3.0	65.3*	-97.1	-22.7	-36.4	29.5
CC1(C)CC(=O)C2=C(C1)N=C1c3ccccc3C(=O)C1C2c1ccc(Cl)cc1 (stereo not drawn)	26.2	66.5*	.	7.0	.	.
CC(C)/C=C(/C(=O)c1ccc(Cl)cc1Cl)n1cncn1	1.1	61.5*	26.3	19.8	0.8	-6.2
O=C(N/N=C/c1cn(-c2ccccc2)nc1-c1cccs1)c1ccc(Cl)cc1	-11.2	54.6*	-21.6	-4.1	4.7	.
SMILES	TROY signal inh	TWEAK-Fn14 inh	LGR2 inh	LMP1 NFkB inh	PAX8 inh HTS	EWS-Fli inh
CC[N+]1=C(C)C(C)(C)c2cc(C)ccc21	24.4	68.5*	55.7*	4.8	96.0*	28.4
COc1cc(C(=O)O/N=C(\N)Cc2ccc([N+](=O)[O-])cc2)cc(OC)c1OC	-11.9	-37.5	.	.	22.9	21.9
Clc1ccc(-c2nc3nc4ccccc4nc3n2Cc2ccco2)cc1	-5.3	59.1*	.	-28.0	.	.
O=c1c2cnn(-c3ccccc3)c2nc(-c2cccs2)n1-c1ccc(Br)cc1	-29.3	-5.4	.	42.7*	.	.
CNc1ccc(Br)cc(C(=O)/C=C/c2ccc(OC)cc2)c1=O	3.5	24.2	11.2	4.2	-3.5	.
Cc1ccccc1NC(=O)Cc1nc(COC(=O)c2ccc(S(C)(=O)=O)c([N+](=O)[O-])c2)cs1	46.1	69.0*	-12.7	-3.8	.	.
O=C(NCc1ccccc1F)C1CC(=O)N(c2ccc3c(c2)OCCO3)C1 (stereo not drawn)	-2.4	8.4	6.9	0.3	-11.8	-5.2
COc1ccc(/C=C/CN2CCN(Cc3ccc(F)cc3)C(CCO)C2)cc1 (stereo not drawn)	-19.2	13.6	14.9	4.2	-1.3	6.5
CC(=O)Nc1cccc(NS(=O)(=O)Cc2ccc(Cl)cc2)c1	-10.0	-16.8	.	-10.5	.	.
O=C(Nc1ccccc1F)N1[C@H](CO)[C@@H]2c3ccccc3NC[C@@H]21	.	.	-37.5	.	-249.1	-95.5
CCOC(=O)Cn1c(COc2ccccc2OC)[n+](C)c2ccccc21	-13.9	-12.3	.	.	-29.4	1.8
Nc1ncc([N+](=O)[O-])c(N2CCCCCC2)n1	32.7	74.8*	13.9	22.4	-39.5	-13.5
Nc1ccc(-c2cnc(-c3ccc(N)cc3)nc2)cc1	-4.3	66.6*	.	-24.7	-18.2	.
CCNC(=O)C[C@H]1CC[C@H]2[C@H](COc3ccc(NC(=O)c4ccccc4Cl)cc3C(=O)N2C)O1	.	.	4.2	.	-12.6	-6.3
Cc1nc(SCC(=O)c2cccc([N+](=O)[O-])c2)n[nH]1	-11.4	-43.7	.	55.2*	.	.
CCC(=O)N1CCC2(CC1)CN(C(=O)Cc1ccccc1)[C@H](CO)c1c2c2ccc(OC)cc2n1C	.	.	8.2	.	5.8	6.4
CN(C)/C(=N\S(=O)(=O)c1ccccc1)c1ccc(F)cc1	-17.1	51.5*	18.2	1.4	1.6	3.7
CC(=O)c1ccc(-n2nnnc2SCC(=O)N2CCc3ccccc3C2)cc1	24.1	10.9	.	49.4*	.	.
O=C(NC1CCCCC1)N1C[C@@H]2N[C@H](C1)C2c1ccc(-c2ccc(F)cc2)cc1 (stereo partly drawn)	.	.	-19.3	.	105.1*!	8.2
COc1ccc(NC(=O)N2C[C@@H]3N[C@H](C2)C3c2ccc(-c3ccncc3)cc2)cc1 (stereo partly drawn)	.	.	-5.9	.	-4.5	2.2
